Reference: PubChem BioAssay (NCATS)
Values joined by “and” are separate entries in the source; they are usually repeats but may differ in a detail not shown here. Identical values can stand only once. Results filed as inconclusive are left out. Values without a mark were called inactive. Calls come from the whole dose curve; as a rule, active = well fitted cell-killing curve with a large enough effect in the repeat runs; inconclusive = weak or mixed curves; inactive = flat fitted curve, though single readings scatter.

Assay: qHTS assay for small molecule agonists of the antioxidant response element (ARE) signaling pathway measured by Nrf2-dependant transcriptional activity - cell viability counter screen (AID 720653)
Details: ARE-bla HepG2 viability, CellTiter-Glo ATP luminescence, 16 h; max response: active compounds read low
From the text: National Center for Advancing Translational Sciences [NCATS] NIH Chemical Genomics Center [NCGC] U.S. Environmental Protection Agency [EPA] National Institutes of Environmental Health Sciences [NIEHS] National Toxicology Program [NTP] Assay Overview: Oxidative stress has been implicated in the pathogenesis of a variety of diseases ranging from cancer to neurodegeneration. The antioxidant response element (ARE) signaling pathway plays an important role in the amelioration of oxidative stress. The CellSensor ARE-bla HepG2 cell line (Invitrogen) can be used for analyzing the Nrf2/antioxidant response signaling pathway. Nrf2 (NF-E2-related factor 2) and Nrf1 are transcription factors that bind to AREs and activate these genes. The CellSensor ARE-bla HepG2 cell line contains a beta-lactamase reporter gene under control of the Antioxidant Response Element (ARE) stably integrated into HepG2 cells. The activation of the report gene under culture conditions can be detected by fluorescence intensity. The cytotoxicity of the compounds against the ARE-bla HepG2 cell line was quantified by measuring the intracellular ATP content.
Assay Protocol Summary: ARE-bla HepG2 cells were dispensed at 2,000 cells/5 ul/well in 1536-well black wall/clear bottom plates using a Multidrop Combi (ThermoFisher Scientific, Waltham, MA) dispenser. After the assay plates were incubated at 37C/5% CO2 for 5 hrs, 23 nL of compounds dissolved in DMSO, positive controls or DMSO only was transferred to the assay plate by a pintool work station (Kalypsys, San Diego, CA). The plates were incubated at 37C/5% CO2 for 16 hrs. After 1 uL of LiveBLAzer B/G FRET substrate was added using a Flying Reagent Dispenser (FRD) (Aurora Discovery, San Diego, CA), the assay plates were incubated at room temperature for 2 hrs. The fluorescence intensity was measured by an Envision (PerkinElmer, Shelton, CT) plate reader. Cell viability using CellTiter Glo viability assay (Promega, Madison, WI) was also measured by adding 4 ul/well of CellTiter-Glo reagent into the same assay plate using a FRD. After 30 min incubation at room temperature, the luminescence intensity in the plates was measured using a ViewLux (PerkinElmer) plate reader.
% is set by controls: 0 for no effect and ±100 for the full control effect.

Row | SMILES | max response
1 | CC1(C)C(=O)N(Br)C(=O)N1Br | -10.4%
2 | C[Si]1(C)O[Si](C)(C)O[Si](C)(C)O[Si](C)(C)O1 | 2.58%
3 | CCCCCCCCCCCCc1ccccc1 | -12.7%
4 | C1=C/CC/C=C/CC/C=C/CC/1 | -8.56%
5 | COC(OC)(C(=O)c1ccccc1)c1ccccc1 | 5.37%
6 | O=S(=O)(O)c1ccc(N=Nc2c(O)ccc3cc(S(=O)(=O)O)ccc23)cc1 | -22.3%
7 | OCc1cccc(Oc2ccccc2)c1 | 2.09%
8 | C=C(C)C(=O)OCCOCCOCCOC(=O)C(=C)C | -16.9%
9 | C=CC(=O)OCC[N+](C)(C)C | 1.86%
10 | NCCCCCCCCCCCC(=O)O | 4.58%
11 | C=C(C)C(=O)OCCC[Si](OC)(OC)OC | -0.904%
12 | COC(=O)C1CCC(C(=O)OC)CC1 (stereo not given) | 1.5%
13 | CCCCCCCCCCCCCCCCCC#N | 11.9%
14 | CCCCCCCCCc1ccccc1 | 4.47%
15 | NNS(=O)(=O)c1ccc(Oc2ccc(S(=O)(=O)NN)cc2)cc1 | -13.9%
16 | CC(C)(N=C=O)c1cccc(C(C)(C)N=C=O)c1 | -5.26%
17 | C=CC(=O)OCCOc1ccccc1 | -16.9%
18 | CCCCOC(=O)/C=C\C(=O)OCCCC | 14%
19 | CN=C(N)NCC1CCOC1 (stereo not given) | -1.14%
20 | CC(C)CCCCCCCCCCCCCCC(=O)O | 4.34%

Row | SMILES | max response
21 | C=C[Si](OCCOC)(OCCOC)OCCOC | 15.4%
22 | CCCCCCCC(=O)Oc1c(Br)cc(C#N)cc1Br | 0.905%
23 | CCCCCCCC/C=C\CCCCCCCC(=O)OC | -4.89%
24 | CC(=O)OC(C)(C)C1CC=C(C)CC1 (stereo not given) | -6.08%
25 | Nc1cc(Cl)c(O)c(Cl)c1 | -17.9%
26 | O=C(O)C(Oc1ccc(Cl)cc1)Oc1ccc(Cl)cc1 | -5.82%
27 | CCCCCCCC/C=C\CCCCCCCCO | -1.08%
28 | C[Si](Cl)(Cl)[Si](C)(Cl)Cl | -3.61%
29 | Cc1c(Cl)cccc1Cl | -14.1%
30 | CCOc1ccc(NC(=O)OC(C)C)cc1OCC | -3.59%
31 | Cc1ccc2c(c1)C(=O)OC2=O | -8.54%
32 | CCCCCCCCCCCO | 3.39%
33 | c1ccc(-c2ccc(-c3ccccc3)cc2)cc1 | -5.82%
34 | CC(C)(C)c1ccc(C(=O)O)cc1 | 14.5%
35 | CCCCCCCCCCCCCCCO | -7.38%
36 | Cc1cc(C)c(N)c(Cl)c1 | 2.61%
37 | CCC(=O)OCCc1ccccc1 | 0.747%
38 | CC1(C)C(C=C(Cl)Cl)[C@H]1C(=O)OCc1cccc(Oc2ccccc2)c1 (stereo not given in full) | -12.3%
39 | C[Si]1(C)O[Si](C)(C)O[Si](C)(C)O1 | -2.26%
40 | CC(C)Nc1nc(N)nc(Cl)n1 | -6.9% and -10.3%
